# NPC1 prom act: activates the NPC1 promoter; 2.4% of 320,000 active; Potency, µM (series often up to 9.22 µM), for inactives: top-dose activation, most hits filed as activators; Huh7 NPC1 promoter luciferase reporter, 24 h; AID 485313; also: % of control where 0% means no effect; nearly all actives have a fitted effect of over 60% in size
#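 In 1536-well qHTS, Huh7 cells harboring an NPC1 promoter–luciferase construct received compound for 24 h; activation was quantified by luminescence following luciferase reagent addition.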
# Rab9 prom act: activates the Rab9 promoter | 2.8% of 320,000 active | Potency, µM (titrated, usually from 9.22 µM), inactives show at the top dose activation, negative = inhibition, actives largely listed as activators | Huh7 Rab9 promoter-luciferase reporter, luminescence, 24 h; also: % of control where 0% means no effect; nearly all actives have a fitted effect of over 60% in size
#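 Promoter activation is measured as luciferase luminescence in Huh7 cells stably transfected with a Rab9 promoter–luciferase construct, following 24 h compound exposure at 37 °C and 10 min reagent incubation at ambient temperature.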
# SMN2 splice enh: SMN2 splice variant enhancement | HEK293 SMN2-luciferase splicing reporter, luminescence, 30-36 h | Potency, µM (highest dose often 46.1 µM), inactives show at the highest dose activity change, positive = activation, hits mostly activators | 2.8% of 210,000 active | AID 1458; also: % of control where 0% means no effect; nearly all actives have a fitted effect of over 55% in size
#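 qHTS luciferase splicing reporter: luminescence rises when SMN2 exon 7 is included in transfected HEK293 cells. Compound exposure lasted 30-36 h at 37C, with 4.5 mM final sodium butyrate as control, followed by a ONE-Glo read.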
# Luc counter: Kinase-Glo luciferase inhibition (counter-screen). Q27757. Kinase-Glo luciferase, ATP luminescence, 8 min. Potency, µM (highest dose often 38.3 µM), for the others: at the top dose activity change, negative = inhibition, actives largely listed as inhibitors. 0.28% of 200,000 active; also: % is scaled to controls: 0 for no effect and ±100 for the full control effect; nearly all actives have a fitted effect of over 60% in size
#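 Luminescence was the read-out, taken after 8-minute incubation at ambient temperature. Luciferase turned over luciferin with 10 uM ATP in imidazole pH 7.2 buffer containing KCl, MgCl2, Tween 20 and BSA.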
# ELG1 genotox: induces genotoxicity in HEK293T cells with luciferase-tagged ELG1. HEK293T ELG1-luciferase reporter, luminescence, 16 h. AID 504466. 1.3% of 330,000 active. Potency, µM (highest dose often 46 µM), for the others: at the highest dose activity change, positive = activation, hits mostly activators; also: % of control where 0% means no effect; nearly all actives have a fitted effect of over 60% in size
#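 Cells (2,000/well) expressing the ELG1-luciferase fusion are dosed by pin tool and kept 16 hr at 37 °C, 5% CO2. Signal comes from ONE-Glo luciferase reagent after 30 min at room temperature.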
# FLuc modulator: firefly luciferase modulation, counter-screen for miR-21 project | P08659 | purified FLuc, Km substrates, luminescence inhibition | Potency, µM (doses to about 57.5 µM), inactives show top-dose activity change, negative = inhibition, actives largely listed as inhibitors | 6.9% of 360,000 active | AID 588342;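 also: plate controls were vehicle for no effect and reference inhibitor for full effect; nearly all actives have a fitted effect of over 55% in size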
# Target sequence (P08659 whole entry, looked up): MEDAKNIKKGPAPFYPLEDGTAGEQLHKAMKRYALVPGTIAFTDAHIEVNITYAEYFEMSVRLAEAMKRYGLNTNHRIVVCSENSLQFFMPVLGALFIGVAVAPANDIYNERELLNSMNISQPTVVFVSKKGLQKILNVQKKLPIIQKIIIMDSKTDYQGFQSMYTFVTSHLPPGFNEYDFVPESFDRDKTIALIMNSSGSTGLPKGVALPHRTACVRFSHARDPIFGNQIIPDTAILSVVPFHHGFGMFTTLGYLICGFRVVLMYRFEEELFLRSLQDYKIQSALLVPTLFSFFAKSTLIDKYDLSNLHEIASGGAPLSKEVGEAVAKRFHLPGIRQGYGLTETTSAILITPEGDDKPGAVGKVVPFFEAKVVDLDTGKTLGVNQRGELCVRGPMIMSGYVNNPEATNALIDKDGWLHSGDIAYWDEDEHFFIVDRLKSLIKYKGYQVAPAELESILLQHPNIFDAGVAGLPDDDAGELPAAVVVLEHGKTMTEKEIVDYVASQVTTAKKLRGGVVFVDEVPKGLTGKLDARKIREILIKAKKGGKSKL
#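 Purified P. pyralis luciferase (10nM final) with 10uM D-luciferin and 10uM ATP (Km levels) in 50mM Tris acetate pH 7.5, 10mM Mg acetate, 0.01% Tween-20, 0.05% BSA; qHTS 6-point titration, ~60 µM downward; luminescence read.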
# * = called active by the depositor; ? = inconclusive; · = no result given; ! = not active in a repeat; [ ] = another dose, or the depositor's remark. Sampled rows, rich in hits. Any-hit rate of the full collection: about 7.5%. Calls follow the shape of the dose curve; as a rule, active = well fitted curve in the direction sought with a large enough effect; inconclusive = small, poorly fitted or top-dose-only effect, or another doubt; inactive = no such curve, though single readings can be large; an effect the other way counts as inactive or inconclusive. Potency is read from the fitted curve at half-maximal effect.
SMILES,NPC1 prom act,Rab9 prom act,SMN2 splice enh,Luc counter,ELG1 genotox,FLuc modulator
CCCOc1ccc(CSc2nc3ccccc3[nH]2)cc1,25%,?,20%,-23%,?,2.1µM*
CC(C)c1ccc(NC(=S)N2CCCC2)cc1,2.5µM*,2.2µM*,·,·,?,24µM*
O=C(Nc1ccc(Nc2ccccc2)cc1)c1ccco1,?,0.56µM*,13µM*,0%,9.2µM*,7.6µM*
COc1ccc(/C=N/N2C(=O)c3ccccc3C2=O)cc1,1%,-1%,-1%,14µM*,-4%,2.1µM*
O=C(Cc1cccs1)N/N=C/C=C/c1ccccc1,?,?,?,-1%,13%,-11%
O=S(=O)(NCC1CCCN(Cc2ccccc2O)C1)c1cccc2cccnc12 (stereo unspecified),-1%,-4%,·,·,-4%,-1%
Cc1nc(NC2CCCCC2)c2nc(-c3ccccc3)n(CCCN3CCOCC3)c2n1,·,·,-33%,-7%,·,·
Cc1c(CC(=O)NC(C)C)c(=O)oc2cc3c(cc12)CCC(C)(C)O3,?,3.2µM*,·,·,14%,?
COc1cc(/C=C2\C(=N)N3N=C(S(C)(=O)=O)SC3=NC2=O)ccc1OC(=O)c1cccs1,3%,6%,·,·,0%,21µM*
COc1ccc(C2OC3C(CO)OC(n4cnc5c(=O)[nH]c(N)nc54)C3O2)cc1 (stereo unspecified),·,·,6%,-1%,·,·
COc1ccccc1NC(=O)C1=C(C)Nc2nc(SCc3ccccc3)nn2C1c1cccnc1 (stereo unspecified),·,·,6%,·,·,0%
COc1ccc(/C=C/C(=O)C(C(N)=O)=C2SCCS2)cc1,16%,20%,-72%,-2%,5%,9.5µM*
O=C(Nc1ccc(F)c([N+](=O)[O-])c1)c1ccc2c(c1)OCCO2,17%,?,22%,0%,10%,6µM*
COc1cc(/C=C/c2ccc3cccc(O)c3n2)ccc1O,?,3.2µM*,·,·,16µM*,6.7µM*
CCOC(=O)c1sc(NC(=O)c2nc(SCC)ncc2Cl)c(C(=O)OCC)c1C,·,·,24%,·,·,2%
CN1C(=O)/C(=C\C(=O)c2cccs2)c2ccccc21,4%,-10%,-20%,0%,-13%,19µM*
NNC(=O)c1cc2c(s1)CCCCCC2,-3%,8%,-8%,-3%,-2%,?
COc1ccccc1N=Nc1nc(-c2ccccc2)c(-c2ccccc2)[nH]1,-3%,0%,0%,-3%,-7%,12µM*
O=C(NNC(=S)NC1CCCCC1)c1sc2ccccc2c1Cl,5%,-5%,-18%,2%,-3%,?
CCCN1C=CC(=C2C(=O)c3ccccc3C2=O)C=C1,3.2e-05µM*,0.0003µM*,-79%,4.5µM*,-7%,0.067µM*
O=C(Nc1ccccc1F)c1ccc(-c2cccc([N+](=O)[O-])c2)o1,?,?,·,·,?,13µM*
CC(C)/C=C1\CCc2c([nH]c3ccccc23)C1=O,12%,?,·,0%,-14%,?
C=CCc1cccc2cc(C(=O)Nc3ccc(F)cc3)c(=O)oc12,?,?,7%,-4%,?,-14%
COc1ccccc1OCCSc1nc2ccccc2c(=O)[nH]1,16%,15%,?,-1%,?,?
CCC(C(=O)C(C)C(O)C(C)CCc1ccc(C)c(O)c1C(=O)O)C1OC(CC)(C2CC[C@@](O)(CC)C(C)O2)CC1C (stereo partly specified),·,·,-61%,-1%,·,·
SMILES,NPC1 prom act,Rab9 prom act,SMN2 splice enh,Luc counter,ELG1 genotox,FLuc modulator
Cc1ccc2nc(NC(=O)Cc3cccs3)sc2c1,2.2µM*,?,?,-4%,?,8.5µM*
Fc1ccc(-c2csc(Nc3ccccn3)n2)cc1,3.5µM*,3.2µM*,·,·,2.1µM*,1.5µM*
Cc1ccc(-c2csc(N=C(N)N)n2)cc1,?,?,·,·,14%,15µM*
CCOC(=O)c1ccccc1NC(=O)c1nn(C)c2c1COc1ccccc1-2,·,·,·,·,·,-1%
C[C@@]1(O)CCOC(=O)C1,·,·,-12%[20.6 µM],0%[17.1 µM],·,·
Clc1ccc(-c2cc(-c3ccccc3)on2)cc1,1.4µM*,1.3µM*,·,·,?,0.85µM*
CC(=O)Nc1ccc(C(=O)NCC(=O)OCc2c(F)cccc2Cl)cc1,-1%,-4%,?,0%,3%,19µM*
COc1ccc(NC(=O)c2cccs2)cc1,?,?,18µM*,-27%,?,15µM*
CCCCn1c(CNC(=O)C23CC4CC(CC(C4)C2)C3)nnc1SCC(=O)Nc1ccccc1,·,·,-4%,·,·,-11%
CN1CCN(NC(=O)/C=C/c2cccc([N+](=O)[O-])c2)CC1,1%,4%,·,·,0%,-2%
O=C(O)COc1ccc(/C=N/NC(=O)COc2nsnc2N2CCOCC2)cc1,2%,-1%,·,3%,2%,-4%
COC(=O)C1CCN(Cc2cn(Cc3ccccc3)nc2-c2cc3ccccc3o2)CC1,0%,0%,·,6%,-7%,0%
CN(CC(=O)Nc1ccccc1Br)C(=O)c1cc2c(s1)CCCCC2,26%,29%,·,·,?,11µM*
Oc1ccc(COCc2ccccc2)c2cccnc12,4%,-3%,-66%,-6%,8.2µM*,19µM*
COc1ccc(OCc2cc(C(=O)N(C)C3CCOC3)no2)c(Cl)c1 (stereo unspecified),2%,9%,·,·,12%,?
CCC(=O)NC(=S)Nc1ccc2oc(-c3ccc(OC)cc3)nc2c1,2µM*,?,7.9µM*,0%,16µM*,-4%
Cc1ccc(Nc2nc(-c3sc(NC(=O)c4ccco4)nc3C)cs2)cc1,7%,3%,-61%,0%,-2%,17µM*
COc1ccc(C(=O)O/N=C(\N)c2ccccc2)c(OC)c1,3.2µM*,?,3.2µM*,?,?,1.7µM*
COC(=O)N/N=C/c1cc(C)n(-c2ccc(Br)cc2)c1C,1%,16%,·,·,2%,?
O=C(NC1CCCCC1)C(c1ccncc1)N(C(=O)c1csnn1)c1cccc(F)c1 (stereo unspecified),-8%,-1%,·,·,0%,-1%
Cc1ccc2sc(-c3ccc(NC(=O)c4cc(-n5cnnc5)ccc4Cl)cc3)nc2c1,?,?,13µM*,1%,22%,6µM*
Cn1nc(C(=O)NCC2COc3ccccc3O2)c2ccccc2c1=O (stereo unspecified),-8%,-3%,·,·,0%,3%
COc1ccc(CS(=O)(=O)CC(C)(O)c2ccccc2Cl)cc1 (stereo unspecified),2%,0%,·,·,0%,1%
CCCn1c(=S)[nH]c2sc3c(c2c1=O)CCCC3,0%,2%,·,·,-16%,15µM*
Cc1ccc(Nc2nc(-c3ccc(F)cc3)cs2)nc1,3.5µM*,4µM*,·,·,?,4.3µM*
